Screening data (PubChem BioAssay)
Most compounds without a hit are left out; they make up all but 4% or so of the library.
HSV replic up: enhancers of HSV replication in host cells, fold increase, host cell viability. maximum fold increase. AID 1956, 2009. actives 0.005% (n = 220,000). HSV replication augmentation in cells; in the data active means maximum fold increase above about 1.5; inconclusive means no clear call, values can overlap the other calls; tested in PC3 cells
ROMK mod: ROMK potassium channel modulators, primary screen, cell-based, thallium flux, MLSMR library; actives 2% (n = 130,000); B-score at 10 µM; Tet-inducible ROMK, thallium flux fluorescence; actives lie on both sides;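 active means signal ratio slope over the read window, or its plate-corrected B-score, at least 3 SD from the plate mean, either direction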;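 further: B-score of the F/F0 ratio slope over 7 to 12 s after thallium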
Target sequence (P48048 whole entry, looked up): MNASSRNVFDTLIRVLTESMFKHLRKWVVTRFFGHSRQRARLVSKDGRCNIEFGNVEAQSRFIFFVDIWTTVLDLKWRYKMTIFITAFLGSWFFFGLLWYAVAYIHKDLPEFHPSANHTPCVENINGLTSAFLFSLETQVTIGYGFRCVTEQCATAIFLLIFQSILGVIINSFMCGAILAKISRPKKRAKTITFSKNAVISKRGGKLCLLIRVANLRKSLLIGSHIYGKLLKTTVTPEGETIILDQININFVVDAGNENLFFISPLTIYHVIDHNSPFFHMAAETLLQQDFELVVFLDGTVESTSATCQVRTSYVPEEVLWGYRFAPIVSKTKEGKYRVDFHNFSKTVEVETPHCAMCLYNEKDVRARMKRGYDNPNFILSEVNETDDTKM
Cl transport mod: KCC2 cotransporter modulators, thallium flux, primary screen, cell-based, HEK293 KCC2, FluoZin-2 fluorescence, MLSMR; Solute carrier family 12 member 5 (Homo sapiens), Q9H2X9; KCC2 cells, thallium flux FluoZin-2 fluorescence; B-score of Tl+ flux slope (higher = more flux/activation; lower = inhibition) at 10 µM; actives 2.2% (n = 190,000); AID 1456, 2008;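 active means thallium flux slope and its plate-corrected score both differing from the plate sample mean at a set confidence after two filtering rounds, in either direction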;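 further: slope of fluorescence scaled to starting intensity during 10 to 20 s after thallium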
Arbovirus anti: antivirals against arbovirus infection, primary screen, cell-based, full library, 10K replicate subset; arbovirus infection cell-based antiviral screen; actives 0.37% (n = 200,000); AID 1251, 2008; inhibition, % at 10 µM; in the data active means inhibition above about 30%
Measles CPE: compounds protecting cells from measles virus cytopathic effect, primary screen, measles RdRp inhibitor project, single point, MLSMR library, absorbance | Measles virus-infected cells, CPE protection | protection (pct of control), % at 4 µM | actives 1.5% (n = 140,000) | AID 841, 2007; in the data active means protection mostly above about 24%, no sharp cut-off; inactive means mostly below about 26%
KCC2 sec1: KCC2 modulators in sodium-free buffer, confirmation, cell-based, HEK293 KCC2, thallium flux, secondary assay; shares compounds with Cl transport mod; normalised thallium flux (F/F0 slope) at 10 µM; AID 1713, 2009; FluoZin2 fluorescence; stronger effect = higher value; actives 15% (n = 3,700);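 active means thallium flux slope above the same plate's solvent-only control mean plus 3 SD; inconclusive means the two replicate wells disagree; inactive means no significant difference from solvent-only control wells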
KCC2 bumet counter: thallium flux persisting under bumetanide in KCC2 cells, confirmation, counter-screen for KCC2 modulator project, cell-based, HEK293 KCC2, FluoZin2, secondary assay 3 | shares compounds with Cl transport mod | HEK293-KCC2 + bumetanide/ouabain; stronger effect = higher value | normalized thallium flux at 10 µM | actives 49% (n = 3,700) | AID 1714, 2009;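 active means thallium entry rate above the same plate's blocked-transporter control wells by more than 3 SD; inconclusive means the two repeat wells disagree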;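 further: raw slope of fluorescence over initial fluorescence between 10 and 20 s after thallium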
KCC2 sec2: KCC2 modulators without ouabain present, confirmation, cell-based, HEK293 KCC2, thallium flux, FluoZin2, secondary assay 2; shares compounds with Cl transport mod; thallium flux FluoZin2 fluorescence; actives lie on both sides; F/F0 rise rate, 10–20 s post-thallium; normalized thallium flux at 10 µM; actives 23% (n = 3,700); AID 1715, 2009;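 active means thallium flux slope more than 3 SD above or below the plate's solvent-only control mean, mostly below; inconclusive means the two repeat wells disagreed; inactive means no significant shift from solvent-only controls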;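 further: raw slope with 0.1% DMSO as baseline and bumetanide as block control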
HEK293 Tl flux: thallium flux modulation in parental HEK cells, confirmation, counter-screen for KCC2 modulator project, cell-based, counterscreen 1; actives 46% (n = 3,700); HEK293 parental cells, thallium flux FluoZin2, ouabain; baseline-ratio fluorescence slope, 10–20 s after thallium; thallium flux rate (normalised fluorescence) at 10 µM; shares compounds with Cl transport mod;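 active means thallium flux rate significantly above the same plate's solvent-only control wells, beyond their mean plus 3 SD; inconclusive means the two replicate wells gave conflicting results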
KCC2 retest ouab: KCC2 inhibitors and activators, ouabain retest, confirmation, HEK-KCC2 cells; shares compounds with Cl transport mod; raw Tl+ flux slope (below DMSO = inhibition, above = activation) at 10 µM; HEK293-KCC2, thallium flux FluoZin2 fluorescence; bidirectional: low = inhibitor, high = activator; actives 48% (n = 3,700);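 active means thallium flux slope beyond 3 SD from same-plate DMSO control mean in most replicates, usually higher, sometimes lower; inconclusive means repeat tests gave conflicting results; inactive means no significant difference from controls in most replicates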;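 further: slope of initial-normalized fluorescence between seconds 10 and 20 after thallium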
HEK counter2: native HEK Tl+ uptake effects, second counter-screen – HEK cells, counterscreen 2, counter-screen for KCC2 modulator project, confirmation | shares compounds with Cl transport mod | HEK293 parental, thallium flux FluoZin-2 fluorescence slope | thallium flux slope at 10 µM | actives 33% (n = 3,700) | AID 1718, 2009;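 active means thallium flux slope above the same plate's solvent-control mean plus 3 SD in both duplicate wells; inconclusive means duplicate wells that disagreed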;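 further: run without ouabain in cells lacking the KCC2 cotransporter; slope of fluorescence scaled to its starting value between 10 and 20 s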
The depositor's hits bear a star; i = inactive; u = inconclusive; x = no result given.

SMILES | HSV replic up | ROMK mod | Cl transport mod | Arbovirus anti | Measles CPE | KCC2 sec1 | KCC2 bumet counter | KCC2 sec2 | HEK293 Tl flux | KCC2 retest ouab | HEK counter2
COc1ccc(C2CCCN2C(=S)Nc2cccc(C)c2C)cc1OC (stereo unspecified) | i | 1.1 | 1.1 | -2 | x | x | x | x | x | x | x
Cc1ccc(C)c2c1[nH]c1ccccc12 | i | 0.45 | x | -7 | 11 | x | x | x | x | x | x
S=c1[nH]nc(COc2ccccc2)n1/N=C/c1ccc(Br)s1 | x | 0.032 | 51* | 11 | 3 | u | 0.077* | 0.034 | 0.022* | 0.027* | 0.026*
O=C(O)Cn1ncn(-c2ccc(OC(F)(F)F)cc2)c1=O | i | 0.37 | 0.35 | -2 | x | x | x | x | x | x | x
CCC(=O)NC(=S)Nc1cccc(NC(=O)c2ccc(Cl)cc2Cl)c1 | i | x | x | -3 | 7 | x | x | x | x | x | x
CCCNC(=O)c1c(N)n(-c2cccc(OC)c2)c2nc3ccccc3nc12 | i | -1.1 | -0.33 | 9 | 8 | x | x | x | x | x | x
Cc1cccc(C)c1Nc1nnc(SCC(=O)Nc2ncc(C(F)(F)F)cc2Cl)s1 | i | -1 | -6.5* | 5 | 10 | 0.0057* | 0.0069 | 0.025* | u | 0.014* | 0.0093
NC(=O)[C@H]1CC2(CC(c3cccc(NC(=O)COc4ccc(Cl)cc4)c3)=NO2)CN1C(=O)Cc1ccc([N+](=O)[O-])cc1 (stereo partly specified) | i | x | 0.056 | x | x | x | x | x | x | x | x
O=C(NC(=S)NN1CCCCC1c1cccnc1)c1ccc(Cl)cc1Cl (stereo unspecified) | i | x | 9.1* | x | x | 0.012* | 0.021* | 0.035 | 0.012* | u | u
Cc1csc(NC(=O)C2COc3ccccc3O2)n1 (stereo unspecified) | i | 0.041 | x | -6 | 3 | x | x | x | x | x | x
O=C(NC(=S)Nc1cccc2ncccc12)c1cccs1 | i | -0.13 | 8.2* | 3 | x | u | 0.035* | 0.032 | 0.016* | 0.025* | 0.018*
COc1ccc(OCc2nc3ccccc3n2C(C)C)cc1 | i | -2.3 | -0.91 | -8 | x | x | x | x | x | x | x
CCn1c(=O)c2cc(C(=O)N(C)c3cc(C)ccc3OC)sc2c2ccccc21 | i | 0.14 | -3* | x | x | 0.0085 | u | 0.033 | 0.0056* | 0.019 | u
O=c1[nH]c(-c2ccccn2)nc2sc(-c3ccccc3)cc12 | i | -0.03 | 4.4* | -24 | x | 0.0097 | 0.018* | 0.032 | 0.033* | u | 0.015*
Cc1nn2c(NCC(C)C)c3c(nc2c1-c1ccccc1)CCC3 | i | x | 9.5* | 2 | 8 | 0.0088 | 0.0052 | 0.03 | 0.0073 | 0.018 | 0.011
CCCn1c(NC(=O)c2ccc(C)cc2)nc2ccccc21 | i | 0.34 | x | -36 | 11 | x | x | x | x | x | x
N#Cc1ccc(C23CC4(C2)[C@H](CN(Cc2ccc(-c5ccccc5)cc2)[C@@H]4c2ccccc2)C3c2ccccc2)cc1 (stereo partly specified) | i | x | 3.7* | x | x | 0.015 | 0.0049 | 0.026 | 0.0075 | 0.016 | 0.01
CCOc1ccccc1C(=O)NC1CC2CCCC(C1)N2Cc1nnnn1Cc1ccco1 (stereo unspecified) | i | -0.31 | -4* | 0 | 3 | 0.0062 | 0.0054 | 0.031 | 0.0059 | u | 0.0095
O=C(Nc1nc(-c2ccccn2)cs1)c1cc(Cl)ccc1[N+](=O)[O-] | i | 1.4 | 6.8* | -24 | x | 0.014* | 0.037* | 0.039 | 0.018* | 0.038* | 0.015*
O=C(N/N=C/c1ccccc1[N+](=O)[O-])c1cnccn1 | i | x | 0.27 | x | x | x | x | x | x | x | x
O=C(Nc1ccc2[nH]c(=S)sc2c1)Nc1ccccc1F | u | x | 23* | x | x | 0.0062 | 0.034* | u | 0.019* | 0.033* | 0.021*
O=C(CSCc1ccc(Cl)cc1)Nc1cc([N+](=O)[O-])ccc1O | i | -2.5 | -3.4* | 13 | x | 0.0056 | 0.004 | 0.022* | 0.0062* | 0.014* | 0.0083*
CCCCC(CCC(=O)O)(C(=O)OCC)c1csc(Nc2ccc(C)cc2)n1 (stereo unspecified) | i | 1 | -4.1* | -2 | x | 0.0052 | 0.004 | 0.025* | 0.0056* | 0.013* | u
CCC1CCCCN1S(=O)(=O)c1ccc(C(=O)Nc2nnc(-c3cccs3)o2)cc1 (stereo unspecified) | x | x | 15* | -6 | 5 | 0.014* | 0.054* | 0.029 | 0.024* | 0.045* | 0.012*
O=C(NCCO)/C(=C/c1ccc(Br)cc1)NC(=O)c1cccs1 | i | x | x | -1 | 20 | 0.0084 | 0.0068 | 0.03 | 0.0067 | 0.02 | 0.0098
SMILES | HSV replic up | ROMK mod | Cl transport mod | Arbovirus anti | Measles CPE | KCC2 sec1 | KCC2 bumet counter | KCC2 sec2 | HEK293 Tl flux | KCC2 retest ouab | HEK counter2
Cn1c(C(=O)NCCCN2CCCCCC2)cc2c(=O)n(C)c3ccccc3c21 | i | x | -1.5 | -5 | 5 | x | x | x | x | x | x
COc1ccc(C(=O)Nc2ccccc2-c2nnn(CC(=O)NCc3ccco3)n2)cc1 | i | 0.51 | x | 4 | 19 | x | x | x | x | x | x
COc1ccc(CNC(=O)C2COc3ccccc3O2)c(OC)c1 (stereo unspecified) | x | x | x | -6 | 15 | 0.01 | 0.0057 | 0.034 | 0.0042 | 0.019 | 0.012
COCCCn1[nH]c2c3c(ccc2c1=O)C(=O)c1ccccc1C3=O | i | x | x | -34 | 20 | 0.005 | u | 0.03 | 0.008 | 0.019 | 0.012
CCCn1c(NC(=S)Nc2ccccc2)nc2ccccc21 | i | 0.27 | 28* | 2 | 14 | u | 0.018* | 0.03 | 0.0092* | 0.038* | 0.0094
Cc1cccc(NC(=S)NNC(=S)NC2CCCCC2)c1C | i | -0.44 | 4* | 4 | x | 0.0089 | 0.012* | 0.03 | 0.0094* | u | 0.011
CC1CCCC(NC(=O)COC(=O)/C=C/c2ccc3c(c2)OCO3)C1C (stereo unspecified) | i | -0.67 | -0.65 | 9 | 15 | x | x | x | x | x | x
C/C(=N\NC(=S)NC(C)C)c1ccccc1 | i | x | 5.8* | x | x | u | 0.02* | 0.028 | 0.0095* | 0.046* | u
S=c1nc(SCc2ccccc2)[nH]c2ccccc12 | i | x | 120* | 5 | x | 0.019* | 0.098* | 0.1* | 0.11* | 0.095* | 0.1*
COC(=O)c1c(NC(=O)CCC(=O)O)sc(Cc2ccccc2)c1C | i | 1.5 | -0.91 | x | x | x | x | x | x | x | x
